Experimental data: the supplement of paper PMC10981050
Where “and” joins values, the source holds several entries; their conditions need not be identical. Equal entries are not always repeated. Structures can show the parent of a compound that is named as a salt.

What was measured:
Test in all cases: cell viability relative to vehicle control; higher = less cytotoxic
Settings in all cases: 10 µM
K562 = system: K562
Outline: (§1)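 Mutant clones made by CRISPR editing and their isogenic wild-type counterparts, from four leukaemia lines, were exposed to a single 10 µM dose of each library compound for 48 h. The supernatant was then removed and CellTiter-Glo luminescence was read. Viability was reported as percent of the on-plate vehicle control.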

MARIMO = system: MARIMO
Outline: as §1

MOLM14 = system: MOLM14
Outline: as §1

OCI-AML2 = system: OCI-AML2
Outline: as §1

Compound	cell viability (K562; SRSF2 genotype: SRSF2 P95H/wt)	cell viability (K562; SRSF2 genotype: SRSF2 wt/wt) [%]	cell viability (MARIMO; SRSF2 genotype: SRSF2 P95H/wt) [%]	cell viability (MARIMO; SRSF2 genotype: SRSF2 wt/wt) [%]	cell viability (MOLM14; SRSF2 genotype: SRSF2 P95H/wt) [%]	cell viability (MOLM14; SRSF2 genotype: SRSF2 wt/wt) [%]	cell viability (OCI-AML2; SRSF2 genotype: P95H/wt) [%]	cell viability (OCI-AML2; SRSF2 genotype: wt/wt) [%]
COc1cccc(/C=N/N(C(=O)C(F)(F)F)c2ccc(C)cc2C)c1	90.5% and 95.3%	99.8	83.5	102	98.5	105	101	106
COc1nccc(-c2c(-c3ccc(F)cc3)ncn2C2CCC(O)CC2)n1 (configuration not stated)	96.5% and 98.5%	89.3	98.3	110	107	107	107	107
Cc1cc(/C=C/C#N)cc(C)c1Nc1ccnc(Nc2ccc(C#N)cc2)n1 [Rilpivirine]	35.2% and 46.8%	50.1	61.8	59.8	49.6	43.9	44.2	48
OC[C@@H](O)[C@@H](O)[C@@H](O)CO [Ribitol (Adonitol)]	94.5% and 97%	96.2	89.7	93.4	97.9	94.3	90	97.9
Cc1nccn1CC1CCc2c(c3ccccc3n2C)C1=O (configuration not stated) [Ondansetron Hydrochloride Dihydrate]	95.8% and 94.2%	91.5	95.9	108	97.4	97.4	88.6	99.1
Cc1ccc(C(=O)Nc2ccc(CN3CCN(C)CC3)c(C(F)(F)F)c2)cc1C#Cc1cnc2[nH]ncc2c1 [GZD824 Dimesylate]	0.41% and 0.25%	0.26	0.31	0.33	0.15	0.17	0.16	0.2
Cc1cc(Nc2ncnc3ccc(NC4=NC(C)(C)CO4)cc23)ccc1Oc1ccn2ncnc2c1	87.4% and 89.8%	91.5	82.5	102	88.2	97.2	64.9	73.7
NC[C@@](O)(c1ccc(Cl)cc1)c1ccc(-c2cn[nH]c2)cc1	34.7% and 19.4%	13	52.9	56.4	29.3	25.6	13.8	17.4
CC(C)C[C@@H]1NC(=O)[C@@H](C(C)C)NC(=O)[C@@H]2CCCN2C(=O)[C@@H](CC(=O)O)NC(=O)[C@@H](Cc2c[nH]c3ccccc23)NC1=O	101% and 105%	97	101	108	99	101	103	103
